SMILES strings stand for the structures. About 83,000 compounds went through this panel and 20% of them were active in at least one assay; those are over-represented in the sample as a whole.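 Testing used 96-well plates and a 48-hour single-concentration exposure. Example: -40 means 40% of the starting cells died.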 A number with no mark means an inactive call. Calls of active or inactive are those of the source. How the source made its calls: active means growth percent below 10; inactive means the rest.

Some test systems named below: HCT-15 colon; HT29 colon; SNB-75 CNS; SNB-19 CNS; PC-3 prostate; SK-MEL-5 melanoma; UACC-62 melanoma; LOX IMVI melanoma; SK-MEL-28 melanoma; U251 CNS.
What all share (assay): NCI-60 one-dose screen, 48 h (100 = growth as untreated, 0 = no growth, -100 = all killed)
Common to all, as to conditions: 10 µM unless noted

For the compound `Cc1cccc(CC(=O)c2ccccc2)n1`, the growth with HCT-15 colon was 93.2%; in the test with HT29 colon, 82.1%; in the test with SNB-75 CNS, 84.6%; in the test on SNB-19 CNS it was 88.7%; in the test on PC-3 prostate, 80.5%; with SK-MEL-5 melanoma it was 96.6%. Further, the growth in the test with UACC-62 melanoma is 74.7%; in the test with LOX IMVI melanoma it was 76.5%; with SK-MEL-28 melanoma it was 105%.

Turning to `NC(=NCCCOc1ccc(F)cc1)Nc1ccc(Cl)c(Cl)c1`, the growth with HCT-15 colon is 75.6%; in the test on HT29 colon, 31.7%; with SNB-75 CNS it was 57.8%; in the test with SNB-19 CNS it was 77%; in the test with PC-3 prostate it was 63.9%; with SK-MEL-5 melanoma it was 51.4%. The values for the growth with UACC-62 melanoma, in the test on LOX IMVI melanoma and in the test with SK-MEL-28 melanoma were 78.6%, 55.9% and 94.3%, respectively.

As to `COc1ccc(C[C@H](N)C(=O)N[C@@H]2[C@@H](CO)OC(n3cnc4c(N(C)C)ncnc43)[C@@H]2O)cc1` (some centres undefined), the growth is 71.6% in the test on HCT-15 colon; -63.8% (active) with HT29 colon; -40.7% (active) with SNB-75 CNS; -4.27% (active) with SNB-19 CNS; -6.6% (active) with PC-3 prostate; -96.6% (active) in the test on SK-MEL-5 melanoma. In addition, the growth in the test with UACC-62 melanoma was -81.3% (active); in the test on LOX IMVI melanoma, -61.9% (active); with SK-MEL-28 melanoma, -64.4% (active).

With `O=C1c2ccccc2C(=O)c2c(NCCN=Cc3c(O)ccc4ccccc34)cccc21`, the growth in the test on HCT-15 colon is 77%; in the test with HT29 colon it was 88%; in the test on SNB-75 CNS it was 84%; with SNB-19 CNS it was 84.9%; in the test with PC-3 prostate it was 84.5%; with SK-MEL-5 melanoma, 86.7%. For the same compound, the growth in the test with UACC-62 melanoma is 85.8%; in the test with LOX IMVI melanoma, 66.7%; in the test on SK-MEL-28 melanoma it was 117%.

As to `CN[C@@H](CCCNC(N)=NC/C=C(/C)CCC=C(C)C)C(=O)N(C)[C@@H](CCCNC(N)=NCC=C(C)C)C(=O)N[C@H](C)[C@H](OS(=O)(=O)O)c1ccc(OS(=O)(=O)O)c(COS(=O)(=O)O)c1`, the growth was 113% in the test with HCT-15 colon; 86.2% in the test with HT29 colon; 101% with SNB-19 CNS; 98.4% with U251 CNS; 89.5% with PC-3 prostate; 99.6% with SK-MEL-5 melanoma. In addition, the growth in the test on UACC-62 melanoma was 93.8%; in the test with LOX IMVI melanoma, 99.7%; in the test on SK-MEL-28 melanoma, 107%.

Regarding `O=C(O)c1ccccc1C(=O)c1ccc(I)cc1`, the growth is 100% in the test with HCT-15 colon; 90% with HT29 colon; 110% in the test on SNB-19 CNS; 102% in the test on U251 CNS; 91.2% with PC-3 prostate; 102% in the test with SK-MEL-5 melanoma. For the same compound, the values for the growth in the test on UACC-62 melanoma, in the test on LOX IMVI melanoma and with SK-MEL-28 melanoma were 105%, 91% and 107%, respectively.

In the case of `COc1cc(Cn2cc3c(c2)-c2onc(CO)c2CC3)cc(OC)c1OC`, the growth was 89% in the test with HCT-15 colon; 104% in the test on HT29 colon; 94.5% in the test on SNB-19 CNS; 97.6% in the test with U251 CNS; 88.7% with PC-3 prostate; 80.3% in the test with UACC-62 melanoma. Moreover, the figures for the growth with LOX IMVI melanoma and with SK-MEL-28 melanoma were 94.7% and 93.7%, respectively.

Regarding `O=C(/C=C/c1ccco1)c1cccc(Nc2nc(Nc3ccccc3)nc(Nc3ccccc3)n2)c1`, the growth was 72% with HCT-15 colon; 79.1% with HT29 colon; 92.4% with SNB-19 CNS; 77.1% with U251 CNS; 66.4% in the test on PC-3 prostate; 81.2% in the test with SK-MEL-5 melanoma. Also, the growth with UACC-62 melanoma was 80.3%; with LOX IMVI melanoma, 83.5%; in the test on SK-MEL-28 melanoma it was 95%.

As for `c1ccc(CNCCN(CCNCc2ccccn2)Cc2ccc3ccccc3c2)nc1`, the growth in the test on HCT-15 colon was 1.52% (active); in the test on HT29 colon, 6.31% (active); in the test on SNB-19 CNS, 18.3%; with U251 CNS it was 3.09% (active); with PC-3 prostate, -0.81% (active); in the test on SK-MEL-5 melanoma, -43.1% (active). Further, the growth is -23.4% (active) in the test with UACC-62 melanoma, 0.713% (active) with LOX IMVI melanoma and 5% (active) in the test with SK-MEL-28 melanoma.

As for `Nc1nc(-c2cc3c(cc2Cl)NC(=O)/C3=C/c2ccccc2)cs1`, the growth is 35.5% in the test on HCT-15 colon; 35.8% in the test on HT29 colon; 59.7% in the test with SNB-19 CNS; 40.3% in the test with U251 CNS; 46.4% in the test on PC-3 prostate; 24.7% in the test on SK-MEL-5 melanoma. Also, the figures for the growth in the test with UACC-62 melanoma and in the test with LOX IMVI melanoma were 43% and 3.66% (active), respectively.

`C=CC(C)(O)CCC1C(=C)CCC2C(C)(C)CCCC12C` (centres undefined): the growth with HCT-15 colon is 97.3%; in the test on HT29 colon, 70.1%; in the test on SNB-19 CNS it was 111%; with U251 CNS, 104%; with PC-3 prostate it was 112%; in the test with SK-MEL-5 melanoma it was 107%. The results for the growth in the test on UACC-62 melanoma, in the test on LOX IMVI melanoma and with SK-MEL-28 melanoma were 95.5%, 97.2% and 101%, respectively.

In the case of `O=C(NCCNc1nccc(-c2c(-c3cccc(O)c3)nc3sccn23)n1)Nc1cccc(C(F)(F)F)c1`, the growth in the test on HCT-15 colon is 84.7%; in the test on HT29 colon, 38.9%; in the test with SNB-19 CNS, 89.5%; with U251 CNS, 81.6%; with PC-3 prostate, 26.7%; with SK-MEL-5 melanoma, 53.5%. Further, the growth is 29.4% in the test on UACC-62 melanoma, 64.5% in the test with LOX IMVI melanoma and 48.8% in the test with SK-MEL-28 melanoma.

Consider `COc1cc(/C=C/C(=O)c2ccc(Oc3ncnc4ccccc34)cc2)cc(OC)c1OC`, for which the growth in the test on HCT-15 colon was 41.5%; in the test with HT29 colon, 79.7%; in the test with SNB-19 CNS, 68.6%; with U251 CNS, 60.3%; in the test with PC-3 prostate it was 75.6%; in the test on SK-MEL-5 melanoma, 81%. In addition, the growth in the test on UACC-62 melanoma was 65.9%; in the test with LOX IMVI melanoma, 40.4%; in the test with SK-MEL-28 melanoma, 89.4%.

Consider `O=C(Nc1ccc(-n2cc(-c3ccncc3)c(-c3ccc(O)c(Cl)c3)n2)cc1)c1ccc(Cl)c(Cl)c1`, for which the growth with HCT-15 colon was 18.2%; with HT29 colon, -10.4% (active); with SNB-19 CNS it was 59.6%; in the test on U251 CNS it was 26.8%; in the test with PC-3 prostate, 20.2%; in the test with SK-MEL-5 melanoma, -20.3% (active). Also, the growth was 59.1% with UACC-62 melanoma, -29.1% (active) with LOX IMVI melanoma and 59.7% in the test on SK-MEL-28 melanoma.
